# Source: PubChem BioAssay
# This excerpt belongs to a sample that is enriched for hits.
# APEX1 inh = APE1 (human) endonuclease inhibition; P27695; recombinant APE1, TAMRA/BHQ-2 abasic DNA cleavage fluorescence; Potency, µM (highest dose often 65.8 µM), inactives show top-dose activity change, negative = inhibition, usual class: inhibitors; 0.35% of 350,000 active; AID 2517;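 note: plate controls were vehicle for no effect and reference inhibitor for full effect; nearly all actives have a fitted effect of over 55% in size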
#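 Quantitative HTS: incision of a TAMRA/BHQ-2 double-stranded substrate bearing a tetrahydrofuran abasic site by 0.75 nM APE1 raises fluorescence. Substrate 50 nM final, added after 15 min compound preincubation at room temperature; progress as third-minus-first kinetic read difference.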
# L3MBTL1 inh-1 = blocks human L3MBTL1 | AlphaScreen L3MBTL1–H3K9me1 peptide binding | 0.66% of 230,000 active | Potency, µM (doses to about 57.1 µM), for inactives: at the top dose activity, negative = inhibition, hits mostly inhibitors; note: % is set by controls: 0 for no effect and ±100 for the full control effect; nearly all actives have a fitted effect of over 60% in size
#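 L3MBTL1 50 nM + b-AHA-H3(1-15)K9me1 75 nM, 30 min RT; compound added, 30 min RT; streptavidin donor/Ni-chelate acceptor beads 10 ug/mL each final, 30 min RT dark; AlphaScreen read.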
# KDM4E inh = inhibitors of human JMJD2E histone demethylase | AID 2147 | Potency, µM (doses to about 57.1 µM), without a hit: at the top dose activity change, negative = inhibition, hits mostly inhibitors | 1.6% of 230,000 active | JMJD2E catalytic domain, FDH-coupled NADH fluorescence (FDH is formaldehyde dehydrogenase) | B2RXH2; active = well fitted inhibition curve with a large enough effect, not every such curve was filed as active; inconclusive = small, poorly fitted or top-dose-only effect, or another doubt; inactive = no such curve, though single readings can be large or run the other way;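 note: 0% = wells with enzyme and -100% = buffer wells without enzyme; nearly all actives have a fitted effect of over 50% in size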
# TDP1 inh = TDP1 (human) enzyme inhibition | recombinant TDP1, AlphaScreen DNA substrate cleavage | 0.28% of 350,000 active | Potency, µM (top dose mostly 130 µM), inactives show at the top dose activity change, negative = inhibition, most hits filed as inhibitors | Q9NUW8; note: % is set by controls: 0 for no effect and ±100 for the full control effect; nearly all actives have a fitted effect of over 40% in size
#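 Signal: AlphaScreen proximity between streptavidin donor and anti-FITC acceptor beads on intact substrate. Reaction: Tdp1 1 nM, substrate 15 nM final, 5 min RT after 15 min compound preincubation.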
# RECQ1 inh = inhibitors of human RECQ1 DNA helicase. RECQ1 DNA unwinding, red fluorescence kinetic read. 0.54% of 240,000 active. P46063. Potency, µM (top dose mostly 57.3 µM), without a hit: at the top dose activity, negative = inhibition, actives largely listed as inhibitors;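 note: plate controls were vehicle for no effect and no enzyme for full effect; nearly all actives have a fitted effect of over 30% in size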
#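 RECQ1T1 50 nM; forked duplex (20 bp + 30-nt ss tails) 200 nM, ATP 2 mM final; pH 8.0, 2 mM MgCl2, 2.5 ug/ml poly(dI-dC); 15 min compound preincubation; discontinuous kinetic read over 2 h at RT.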
# BLM inh = inhibitors of human Bloom syndrome helicase BLM. recombinant BLM DNA unwinding, fluorescence dequenching. Potency, µM (series often up to 56.1 µM), inactives show top-dose activity change, negative = inhibition, actives largely listed as inhibitors. 0.2% of 350,000 active;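 note: plate controls were vehicle for no effect and no enzyme for full effect; nearly all actives have a fitted effect of over 35% in size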
# L3MBTL1 inh-2 = L3MBTL1 binding inhibition validated; shares compounds with L3MBTL1 inh-1; Potency, µM, hits mostly inhibitors; L3MBTL1 methyl-lysine binding inhibition, biochemical qHTS; 91% of 500 active; note: nearly all actives have a fitted effect of over 70% in size
# AlphaScreen ctr2 = AlphaScreen signal inhibition, L3MBTL1 hit counter-screen; shares compounds with L3MBTL1 inh-1; AlphaScreen counterscreen, signal inhibition; Potency, µM (doses to about 57.1 µM), inactives show top-dose activity change, negative = inhibition, usual class: inhibitors; 500 tested, under 10 active; AID 602224; note: 0% is about no effect
# Starred values were filed as active, the others as inactive; i = inactive; ? = inconclusive; . = not tested or not shown; [ ] = another dose, or the depositor's remark. Unless noted, calls come from the whole dose curve; as a rule, active = well fitted curve in the direction sought with a large enough effect; inconclusive = small, poorly fitted or top-dose-only effect, or another doubt; inactive = no such curve, though single readings can be large; an effect the other way counts as inactive or inconclusive. Potency is the fitted concentration of half-maximal effect.
SMILES,APEX1 inh,L3MBTL1 inh-1,KDM4E inh,TDP1 inh,RECQ1 inh,BLM inh,L3MBTL1 inh-2,AlphaScreen ctr2
CNc1ccc(C(=O)Oc2cc(O/N=[N+](\[O-])N(C)C)c([N+](=O)[O-])cc2[N+](=O)[O-])cc1,?,.,.,2.1%,7.5%,-8.6%,.,.
CC(C)OCCCNc1nc(-c2ccccc2)nc2ccccc12,3.5%,.,.,-2.9%,.,-8.0%,.,.
COc1cc(C(C#N)N2N=C(c3ccccc3)CC2c2ccccc2)ccc1O (centres undefined),-2.2%,12.2%,-25.2%,-5.9%,i,-0.4%,.,.
O=C(O)CC(NCc1ccco1)C(=O)OCC1CCCO1 (centres undefined),12.7%,13.1%,0.8%,3.9%,-14.5%,-0.8%,.,.
Cc1ccc(N=C2NC(=O)/C(=C\c3ccco3)S2)cc1,?,20µM*,-7.7%,-2.6%,-18.0%,-25.7%,26.7*,-7.2%
CCCC[N+](C)(C)CCC(=O)NC(C)(C)CS(=O)(=O)[O-],1.2%,20µM*,4.9%,-4.9%,-9.1%,1.0%,21.2*,-0.7%
O=C(O)c1cc(C(=O)O)cc(-c2ccc(/C=c3/sc4nc5ccccc5n4c3=O)o2)c1,28.2µM*,1.78µM*,12.6µM*,.,?,87.9%,3.36*,-4.7%
COc1ccc(C(=O)c2cc([N+](=O)[O-])ccc2N2CCCC2)cc1,-0.1%,-9.0%,2.9%,2.7%,-3.8%,-7.0%,.,.
CN(C)C(CNC(=O)c1cc(-c2ccco2)nc2ccccc12)c1ccccc1 (centres undefined),-2.9%,7.94µM*,.,-16.2%,.,.,2.67*,-6.5%
CCCNC(=O)CSc1nc2nc(C)c(Cc3ccccc3Cl)c(C)n2n1,.,.,.,2.9%,.,-6.2%,.,.
Nc1c(C(=O)OCC(=O)Nc2cccc([N+](=O)[O-])c2)[nH]c(=O)[nH]c1=O,?,31.6µM*,.,-10.9%,.,.,23.8*,8.3%
Nc1ncnc2c1ncn2[C@@H]1O[C@H](C(=O)N2CCN(CC(=O)Nc3cccc4c3CNC4=O)CC2)[C@@H](O)[C@H]1O,-0.2%,.,.,9.5%,-6.9%,-7.8%,.,.
CCOC(=O)CN1C(=O)S/C(=C\c2ccc(-c3ccc(C(=O)O)c(Cl)c3)o2)C1=O,15µM*,28.2µM*,.,8.91µM*,.,-2.3%,13.4*,-1.0%
CCOC(=O)CSc1nc(-c2ccccn2)ncc1OC,-11.5%,22.4µM*,3.8%,2.7%,-17.5%,0.8%,26.7*,33.5%
Cc1ccc2nc(-c3ccc(O)c(O)c3)cn2c1,?,31.6µM*,.,.,.,-20.2%,5.32*,-0.7%
O=C(CSc1nc2ccccc2s1)N1N=C(c2cccs2)CC1c1ccc(F)cc1 (centres undefined),-5.8%,-4.4%,?,2.6%,-23.9%,-5.3%,.,.
CC(=O)Oc1cc(C(=O)OCC(=O)N2CCc3ccccc3C2)cc(OC(C)=O)c1OC(C)=O,5.32µM*,8.91µM*,.,.,.,.,2.99*,2.9%
Cc1ccc(-c2cn3c(n2)sc2cc(C(=O)NC4CCCCC4)ccc23)cc1,.,.,.,3.9%,.,-3.2%,.,.
CC(C)CCC(CCN1CCCC1)c1ccc2c(c1)OCO2 (centres undefined),-14.3%,28.2µM*,?,-5.9%,8.2%,-1.7%,21.2*,6.6%
Nc1ccc2nc3c(=O)n(C4CCCCC4)c(=O)[nH]c3nc2c1,-5.5%,.,?,0.8%,-16.5%,-10.3%,.,.
COc1ccc(SCC(c2ccccc2)N2CCN(CC(C)C)CCC2=O)cc1 (centres undefined),5.0%,.,.,9.7%,-0.2%,1.2%,.,.
CCn1c2ccccc2c2cc(N=C3SC(CC(=O)Nc4ccccc4OC)C(=O)N3CCOC)ccc21 (centres undefined),-11.0%,28.2µM*,1.9%,3.0%,-9.1%,-4.7%,7.52*,?
O=c1c(O)c(-c2ccc(O)cc2)oc2cc(O)cc(O)c12,?,.,?,17.0%[56.1 µM],-22.7%,-7.3%,.,.
